Screening results (PubChem)
This is a sample that favours compounds with a hit; in the whole collection about 11% have one here.
IL-1B inflam inh = qHTS for Inhibitors of Inflammasome Signaling: IL-1-beta AlphaLISA Primary Screen; activity change, % at 57.5 µM; 360,000 compounds, 4.7% hits; THP-1 LPS/ATP IL-1B secretion, AlphaLISA, 16 h; hits give low values; in the data active means activity change below about -50%; inconclusive means mostly about -30% to -49%; further: on the % scale 0 is the no-effect control and ±100 the full control effect
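THP-1 cells pretreated 1 hr with compounds (up to 57.5 uM final), then stimulated with LPS (250 ng/mL final) plus ATP (1.25 mM final); secreted IL-1B measured by AlphaLISA after 16 hr, decreased signal indicating inhibition.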
MCF10A rereplic = A quantitative high throughput screen for small molecules that induce DNA re-replication in MCF 10a normal breast cells; MCF 10A DNA re-replication, Hoechst nuclear intensity, 48 h; Potency, µM (top dose mostly 46.1 µM), without a hit: at the top dose activity, positive = re-replication, hits mostly activators; 350,000 compounds, 2.9% hits; further: potency means the concentration at half of the fitted maximal effect; % of control where 0% means no effect; nearly all actives have a fitted effect of over 50% in size
Gal4-VP16 FLuc = VP16 counterscreen qHTS for inhibitors of ROR gamma transcriptional activity; Drosophila S2 Gal4-VP16 UAS-luciferase, luminescence, 20 h; Potency, µM (series often up to 53.6 µM), inactives show top-dose activity, negative = inhibition, actives largely listed as inhibitors; 310,000 compounds, 3.5% hits; AID 2546, 2010;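 further: Gal4-VP16 expression switched on by copper sulfate through the metallothionein promoter; potency means the concentration at half of the fitted maximal effect; on the % scale 0 is the no-effect control and ±100 the full control effect; nearly all actives have a fitted effect of over 50% in size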
SW480 rereplic = A quantitative high throughput screen for small molecules that induce DNA re-replication in SW480 colon adenocarcinoma cells; SW480 DNA re-replication, Hoechst DNA content imaging, 48 h; Potency, µM (highest dose often 46.1 µM), for inactives: at the top dose re-replication activation, hits mostly activators; AID 624297, 2012; 340,000 compounds, 1.8% hits; further: potency means the concentration at half of the fitted maximal effect; % of control where 0% means no effect; nearly all actives have a fitted effect of over 55% in size
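250 cells/well; 23 nL cpd via pin tool; 48 hr, 37 C, 5% CO2; Hoechst 40 min; imager read of total nuclear intensity, ex 405/em 500-530 nm.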
RORgamma inh = qHTS for inhibitors of ROR gamma transcriptional activity; Nuclear receptor ROR-gamma (Mus musculus), P51450; Drosophila S2 Gal4-RORgamma UAS-luciferase reporter, 20 h; Potency, µM (doses to about 53.6 µM), without a hit: at the highest dose activity change, negative = inhibition, usual class: inhibitors; 310,000 compounds, 5.4% hits; further: potency means the concentration at half of the fitted maximal effect; on the % scale 0 is the no-effect control and ±100 the full control effect; nearly all actives have a fitted effect of over 60% in size
Target sequence (P51450 whole entry, looked up, the tested form may be a part): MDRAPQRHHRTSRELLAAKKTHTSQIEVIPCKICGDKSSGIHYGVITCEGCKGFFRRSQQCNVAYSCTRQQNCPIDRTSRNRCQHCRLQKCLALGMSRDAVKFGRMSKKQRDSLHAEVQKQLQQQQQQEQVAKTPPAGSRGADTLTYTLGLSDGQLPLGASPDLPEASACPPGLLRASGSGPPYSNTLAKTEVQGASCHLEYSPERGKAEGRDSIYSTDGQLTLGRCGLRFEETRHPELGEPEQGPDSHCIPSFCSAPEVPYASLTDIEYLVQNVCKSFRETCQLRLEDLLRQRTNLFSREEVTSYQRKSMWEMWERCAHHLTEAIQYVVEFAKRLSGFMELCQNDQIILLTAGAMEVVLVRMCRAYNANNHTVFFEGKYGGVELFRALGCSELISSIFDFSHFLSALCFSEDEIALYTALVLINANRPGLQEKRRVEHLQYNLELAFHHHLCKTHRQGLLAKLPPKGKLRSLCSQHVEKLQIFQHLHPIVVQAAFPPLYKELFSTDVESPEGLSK
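Read-out: Photinus luciferase luminescence; inhibitors lower reporter signal. Insect Schneider cells with Gal4-ROR gamma fusion under metallothionein promoter, UAS reporter; 700 uM final copper sulfate induction, 20 hr, ambient temperature.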
Numbers without * were called inactive; ? = inconclusive; / = no result given; [ ] = dose if it differs, or a comment. Unless noted, the call rests on the fitted dose curve; in most records, active means well fitted curve in the direction sought with a large enough effect; inconclusive means small, poorly fitted or top-dose-only effect, or another doubt; inactive means no such curve, though single readings can be large; an effect the other way counts as inactive or inconclusive.

SMILES | IL-1B inflam inh | MCF10A rereplic | Gal4-VP16 FLuc | SW480 rereplic | RORgamma inh
COc1ccc(N2CCN(c3nc4cc(C)ccc4cc3C=O)CC2)cc1 | -64* | ? | -8% | -7% | ?
CC(C)C[C@H](NC(=O)[C@H](Cc1ccccc1)NC(=O)[C@H](Cc1ccccc1)NC(=O)[C@@H](N)CO)C(=O)N[C@@H](CCCN=C(N)N)C(=O)N[C@@H](CC(N)=O)C(=O)O | / | / | 2% | / | 11%
C/C(=N\OC(=O)c1c(-c2ccccc2Cl)noc1C)c1ccncc1 | -145* | -8% | -7% | 1% | -24%
Cc1nnc(NC(=O)c2ccc(S(=O)(=O)N3CCCCCC3)cc2)o1 | -4 | 6% | 1.3µM* | 2% | 0.71µM*
COc1ccc(CN(CC(O)COCc2ccccc2)S(=O)(=O)c2ccccc2Br)cc1OC (stereo unspecified) | -64* | ? | / | -3% | /
Cc1ccc(/C=N/NC(=O)c2ccoc2C)o1 | 6 | 13% | 23% | 1% | -12%
c1cncc(-c2cncnc2-n2ccnc2)c1 | / | / | 7% | / | 2%
CN(Cc1ccccc1)C(=O)COC(=O)c1cc2ccccc2oc1=O | 7 | 2% | / | -5% | /
C[C@@H]1CN([C@H](C)CO)C(=O)c2cc(NC(=O)Nc3ccc(C(F)(F)F)cc3)ccc2O[C@H]1CN(C)C(=O)Nc1ccc(F)cc1 | -61* | -72% | / | ? | /
COCCNc1oc(-c2ccccc2Cl)nc1S(=O)(=O)c1ccc(C)cc1 | -57* | 5% | / | -3% | /
Cc1cccn2c(=O)c3cc(C(=O)NCc4ccco4)c(=N)n(C(C)C)c3nc12 | -30 | 15% | -6% | ? | -8%
COc1ccc(OC)c(S(=O)(=O)N(C)CC(=O)Nc2ccc3c(c2)OCO3)c1 | -6 | -1% | 4% | -3% | ?
CC(C)[C@@H](CC(=O)N[C@@H]1CCNC[C@H]1C(=O)N[C@H](CC(=O)N[C@@H](CCC(=O)O)CC(=O)O)Cc1c[nH]c2ccccc12)NC(=O)C[C@H](Cc1ccccc1)NC(=O)[C@@H]1CCCC[C@H]1N | / | / | -3% | / | 13%
CCN(CC)S(=O)(=O)c1cc(C(=O)Nc2ccncc2)ccc1Cl | -56* | 1% | ? | -6% | ?
O=C(N/N=C/c1c(Cl)cccc1Cl)c1ccc(F)cc1 | 23 | -15% | -1% | -2% | 11µM*
CCOc1ccccc1N(C)C(=O)CCS(=O)(=O)c1ccc2c(c1)NC(=O)C(C)S2 (stereo unspecified) | 6 | -1% | -7% | -10% | 26%
N#CCSc1n[nH]c2nc3c(c(=O)n12)C1(CCCC1)Cc1ccccc1-3 | 42 | 10µM* | -1% | -3% | -14%
CCN(CC(=O)Nc1ccccc1OC)CC(=O)Nc1ccccc1C(F)(F)F | 16 | ? | 5% | ? | 38%
CCN(CC)S(=O)(=O)c1cccc(C(=O)N/N=C/c2ccccc2OCC(=O)O)c1 | 7 | -27% | 8% | 4% | 11%
Cc1ccc(C(=O)N2CCN(c3cccc(Cl)c3)CC2)cc1C | 16 | 18µM* | 17% | 12µM* | -42%
COc1cc2c(-c3ccc(O)cc3)nc3c(c(C)nn3-c3ccccc3)c2cc1OC | 22 | 15µM* | ? | ? | 8%[10 µM]
O=C(N/N=C/c1cc(O)ccc1Br)c1cccnc1 | 175 | 5% | 1.3µM* | 12% | 1.8µM*
COc1ccc(NC(=O)CSc2nc3ccccc3c(=O)n2CCCN2CCC(C)CC2)c(OC)c1 | -62* | 19% | -9%[10 µM] | 28% | -1%
CCN(C(=S)NCc1ccccc1)c1cccc2ccccc12 | -8 | ? | ? | 3% | 7.1µM*
COc1ccc(-n2ccsc2=S)cc1 | 6 | -3% | -1% | -11% | -14%
